The supplement of paper PMC13380429

Tests used:
[1] = test system: Vero E6 infected with SARS-CoV-2; experiment: morphology score (similarity to uninfected cells); higher = more like uninfected cells; settings: 24 h
[2] = test system: Vero E6 infected with SARS-CoV-2; experiment: SARS-CoV-2 infection rate relative to infected DMSO; higher = more infection, active = 60 or less; settings: 24 h

SMILES	morphology score [1]	SARS-CoV-2 infection rate [2]
Cc1cc2c(C(C)C)c(O)c(O)c(C=O)c2c(O)c1-c1c(C)cc2c(C(C)C)c(O)c(O)c(C=O)c2c1O [gossypol] (0.833333 µM)	-0.0839	104% (inactive)
CCC(=O)O[C@H]1CC[C@H]2[C@@H]3CCC4=CC(=O)CC[C@]4(C)[C@H]3CC[C@]12C (10 µM)	-0.129	110% (inactive)
NCCCC[C@H](N[C@@H](CCc1ccccc1)C(=O)O)C(=O)N1CCC[C@H]1C(=O)O [lisinopril] (10 µM)	0.0957	100% (inactive)
CCC(NC(C)C)C(O)c1ccc(O)c(O)c1 (configuration not stated) [isoetharine] (10 µM)	0.128	93% (inactive)
CCCN(CCc1cccs1)[C@H]1CCc2c(O)cccc2C1 [rotigotine] (10 µM)	-0.0144	96.5% (inactive)
CN(C)CCc1ccc(O)cc1 [hordenine] (10 µM)	0.163	90.5% (inactive)
CC(=O)Oc1ccccc1C(=O)Oc1ccccc1C(=O)O [acetylsalicylsalicylic-acid] (10 µM)	0.0259	103% (inactive)
Cc1onc(O)c1C[C@@H](N)C(=O)O (racemic) (10 µM)	0.0374	104% (inactive)
NCCCNCCCCNCCCN [spermine] (10 µM)	0.0211	107% (inactive)
CC(C)=CCc1c(O)cc(O)c2c(=O)c(O)c(-c3ccc(C(F)(F)F)cc3)oc12 (0.833333 µM)	0.14	104% (inactive)
C=CC(=O)Nc1cccc(Nc2nc(Nc3ccc(N4CCN(C(C)=O)CC4)cc3OC)ncc2C(F)(F)F)c1 [rociletinib] (10 µM)	-0.408	106% (inactive)
